Source: PubChem
Only some compounds are listed: those with a hit (about 11% of all), similar ones and a draw of the others.
G9a block: inhibitors of human histone lysine methyltransferase G9a | G9a H3K9 monomethylation, AlphaScreen, 2 h | Potency, µM (highest dose often 102 µM), hits mostly inhibitors | actives 8.8% (n = 350,000); also: nearly all actives have a fitted effect of over 75% in size
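Readings reflect AlphaScreen signal from monomethyl-H3K9 antibody detection. HMT at 20 nM; substrate b-H3K9 500 nM; cofactor SAM 20 uM; 2 h RT reaction; compounds tested as titrations in qHTS with 15 min preincubation.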
HP1b chromo inh: inhibitors of HP1-beta chromodomain binding to methylated histone tails; actives 0.56% (n = 390,000); Potency, µM (series often up to 114 µM), actives largely listed as inhibitors; AID 540317; P83916; AlphaScreen HP1-beta / biotin-H3K9me3 peptide binding; also: nearly all actives have a fitted effect of over 70% in size
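HP1-beta protein (50 nM final) preincubated 30 min at room temperature with biotinylated H3(1-18)K9me3 peptide (50 nM) in PBS pH 7.4, 0.01% Tween-20, then compound added for 30 min. AlphaScreen streptavidin donor/nickel chelate acceptor beads (10 ug/mL final), 30 min dark, luminescence read.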
BAZ2B block: BAZ2B (human) inhibition. Q9UIF8. AlphaScreen BAZ2B-H3K14Ac peptide displacement. Potency, µM (series often up to 114 µM), hits mostly inhibitors. actives 4.4% (n = 360,000). AID 504333; also: nearly all actives have a fitted effect of over 60% in size
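AlphaScreen displacement: compounds (up to 110uM) incubated 30 min at room temperature with a preformed 50 nM BAZ2B/50 nM biotinylated H3K14Ac peptide complex in PBS pH 7.4 with Tween-20. Donor and acceptor beads at 10 ug/mL final added, 20 min light-protected before reading.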
L3MBTL1 block: inhibitors of human L3MBTL1 | AlphaScreen L3MBTL1–H3K9me1 peptide binding | Potency, µM (series often up to 57.1 µM), actives largely listed as inhibitors | actives 0.66% (n = 230,000) | AID 485360; also: nearly all actives have a fitted effect of over 60% in size
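L3MBTL1 50 nM + b-AHA-H3(1-15)K9me1 75 nM, 30 min RT; compound added, 30 min RT; streptavidin donor/Ni-chelate acceptor beads 10 ug/mL each final, 30 min RT dark; AlphaScreen read.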
JMJD2A Tudor inh: inhibitors of human JMJD2A Tudor domain; AlphaScreen JMJD2A-Tudor / H3K4me3 peptide binding; AID 504339; Potency, µM (doses to about 114 µM), actives largely listed as inhibitors; actives 4.4% (n = 390,000); also: nearly all actives have a fitted effect of over 50% in size
Target sequence (O75164 whole entry, looked up, the tested form may be a part): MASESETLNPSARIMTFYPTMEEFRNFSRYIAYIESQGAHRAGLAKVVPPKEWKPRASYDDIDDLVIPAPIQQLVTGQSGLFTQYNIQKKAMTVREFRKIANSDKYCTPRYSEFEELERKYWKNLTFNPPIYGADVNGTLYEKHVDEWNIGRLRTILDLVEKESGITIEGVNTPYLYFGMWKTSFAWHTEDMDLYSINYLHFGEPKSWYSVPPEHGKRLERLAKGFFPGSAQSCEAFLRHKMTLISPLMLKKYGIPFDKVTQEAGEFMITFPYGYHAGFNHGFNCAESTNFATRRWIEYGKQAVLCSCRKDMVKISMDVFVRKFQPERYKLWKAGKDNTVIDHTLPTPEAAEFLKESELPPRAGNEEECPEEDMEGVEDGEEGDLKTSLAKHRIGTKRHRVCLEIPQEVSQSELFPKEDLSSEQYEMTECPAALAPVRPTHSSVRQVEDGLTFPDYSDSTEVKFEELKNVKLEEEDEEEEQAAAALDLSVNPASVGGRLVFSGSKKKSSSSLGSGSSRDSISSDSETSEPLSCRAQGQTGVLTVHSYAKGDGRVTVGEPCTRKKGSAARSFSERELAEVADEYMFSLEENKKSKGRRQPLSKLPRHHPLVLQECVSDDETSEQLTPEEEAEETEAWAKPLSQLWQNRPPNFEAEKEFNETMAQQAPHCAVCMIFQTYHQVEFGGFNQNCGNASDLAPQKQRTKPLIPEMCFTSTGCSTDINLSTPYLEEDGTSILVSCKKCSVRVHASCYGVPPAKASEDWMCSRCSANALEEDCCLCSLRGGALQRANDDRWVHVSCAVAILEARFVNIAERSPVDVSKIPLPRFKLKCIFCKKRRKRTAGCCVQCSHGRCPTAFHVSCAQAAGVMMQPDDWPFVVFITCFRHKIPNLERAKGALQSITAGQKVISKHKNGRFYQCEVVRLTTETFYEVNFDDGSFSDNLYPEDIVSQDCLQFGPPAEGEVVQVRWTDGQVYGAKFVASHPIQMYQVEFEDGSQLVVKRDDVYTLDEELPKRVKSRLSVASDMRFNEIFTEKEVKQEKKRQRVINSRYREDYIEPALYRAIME
PI5P4K alpha inh: blocks human PI5P4K alpha kinase activity. P48426. PI5P4Kalpha enzyme, ADP-Glo luminescence, 60 min; hits give low values. max response, %. actives 1.2% (n = 330,000). AID 652105; active = max response of -50% or lower; inconclusive = between -30% and -50%; inactive = -30% or higher; also: value at the top dose of about 77 µM
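ADP-Glo luminescence end-point after a 60 min room-temperature kinase reaction. PI5P4Kalpha and substrate in HEPES pH 7.4 buffer with EGTA, 0.1% CHAPS and 5% DMSO; ATP at 5 microM final.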
A number is an active result; - = inactive; ? = inconclusive; . = no result shown; [ ] = another dose, or the depositor's remark. Unless noted, calls follow the shape of the dose curve; as a rule, active = well fitted inhibition curve with a large enough effect; inconclusive = small, poorly fitted or top-dose-only effect; inactive = no such curve, though single readings can be large or run the other way.

SMILES	G9a block	HP1b chromo inh	BAZ2B block	L3MBTL1 block	JMJD2A Tudor inh	PI5P4K alpha inh
O=C(NC(=S)Nc1ccccc1N1CCOCC1)c1ccco1	50.1µM	-	-	-	-	-
CCOC(=O)CSc1nc2c(sc(=S)n2-c2ccc(OCC)cc2)c(=O)[nH]1	-	-	-	.	-	-
COc1ccc(CN2CCC(N3CC(C)OC(C)C3)CC2)c(OC)c1OC (stereo not given)	.	?	?	-	20µM	-
O=C(O/N=C1/CCCc2occc21)c1ccc(F)cc1	-	-	-	-	?	-58
O=C(/C(N=Nc1cccc([N+](=O)[O-])c1)=C(/O)c1ccc(Br)cc1)C(F)(F)F	40µM	.	25µM	-	.	.
Cn1cccc1Cc1nnc(SCC(=O)N2CCc3ccccc32)n1-c1ccc(F)cc1	-	?	-	-	-	-
CN(C1CCCCC1)S(=O)(=O)Cc1ccccc1	32µM	-	-	-	-	.
Cc1c(C#N)c(NC(=O)CCl)n(Cc2ccc(F)cc2)c1C	?	-	-	.	-	-
O=C(c1cccc([N+](=O)[O-])c1)N1CCOCC1	-	-	-	-	-	-
COc1ccc2c(C)cc(N3CCCCCC3)nc2c1	?	-	22.4µM	.	12.6µM	-
CCCN1CNc2c(c(=O)[nH]c(=S)n2CCc2ccc(C)cc2)C1	.	-	.	.	-	.
O=C(CSc1nc2ccccc2s1)NC(=O)NCc1ccco1	45µM	-	?	?	?	.
CC(=O)Nc1ccc2c(c1)nc1n2CCN(C2CCCCC2)C1	10µM	-	?	-	-	-
Fc1cc(F)c(F)c(SCCc2ccncc2)c1F	?	?	-	.	28µM	.
CCOC(=O)C1CCN(Cc2ccc(O)c(OC)c2)CC1	32µM	?	?	-	3.2µM	-
COc1ccc(CNC(=O)Cn2c(=O)nc(-c3ccccc3)c3cc(Cl)ccc32)cc1OC	-[12.7 µM]	-	-	.	-	.
O=C(COC(=O)c1c2ccccc2cc2ccccc12)NCC(F)(F)F	-	-	-	-	-	-
CC(NC(=O)CSc1nnc(CC(=O)Nc2ccc(Cl)c(Cl)c2)n1C)c1ccccc1 (stereo not given)	12.6µM	-	?	.	-	.
COc1ccc(-c2nc3ccccc3s2)cc1NC(=O)c1ccc(F)cc1	-	-	-	.	-	.
COc1ccc(/C=C2\Sc3ccc(C(=O)N4CCN(Cc5ccccc5)CC4)cc3N(C)C2=O)cc1OC	71µM	-	?	.	?	-
Cc1cc2cc(CNS(=O)(=O)c3ccc4ccccc4c3)ccc2n1C	?	-	?	-	?	-
O=C1N/C(=C/c2cccn2-c2ccc(F)cc2)C(=O)N1Cc1ccccc1	-	-	-	.	-	.
O=C(CCCn1c(=O)c2sccc2n(Cc2c(F)cccc2Cl)c1=O)NCc1ccccc1	-	-	-	.	-	.
COC(=O)[C@@]12CCCN1[C@H](c1ccc(-c3ccccc3)cc1)[C@H]1C(=O)N(C)C(=O)[C@H]12	-[2.33 µM]	-	-	-	79µM	-
CN(C)C(=O)CSc1nc2ccccc2n1Cc1ccccc1	-	-	-	-	-	-
SMILES	G9a block	HP1b chromo inh	BAZ2B block	L3MBTL1 block	JMJD2A Tudor inh	PI5P4K alpha inh
O=C(/C=C/c1ccco1)N1CCc2ccccc21	39.8µM	-	.	-	-	?
CC(=O)/C(N=Nc1ccc(C(=O)O)cc1)=C(\C)O	-	-	-	-	-	-
Cc1nc2nc[nH]c2cc1Br	-	-	-	-	-	-
CCC12CCCN3CCc4c(n(c5ccccc45)C(O)(C(=O)OC)C1)C32 (stereo not given)	50µM	-	-	?	-	-
COc1ccc(Cl)cc1C(=O)NCc1nc(-c2cccc(C)c2)no1	-	-	-	.	-	.
CCOc1ccc2[nH]c(=O)c(C(c3nnnn3Cc3ccco3)N3CCN(C)CC3)cc2c1 (stereo not given)	.	-	-	-	-	-
O=C1C2C(C(=O)N1/N=C/c1cc([N+](=O)[O-])c(O)cc1O)C1C=CC2C12CC2 (stereo not given)	56µM	-	?	32µM	50µM	-74
Brc1ccc(OCc2ccccc2)c(CNCc2ccncc2)c1	-[0.0925 µM]	-	79.4µM	-	?	.
COc1ccc(OC)c(NC(=O)c2cccc(Cn3cc(Br)c([N+](=O)[O-])n3)c2)c1	2.5µM	-	-	-	-	-
CSc1nc2c(c(=O)[nH]1)CCCC2	-[12.7 µM]	-	-	.	-	-
COc1ccccc1-c1c(C)nn2c(N3CCN(c4ccc(F)cc4)CC3)cc(C)nc12	-	-	-	.	-	.
COc1ccc(N2CCN(c3cc(C)c4ccccc4n3)CC2)cc1	10µM	?	?	?	?	-
CCN(Cc1cccs1)C(=O)CN1CCN(S(=O)(=O)c2ccc3c(c2)OCCCO3)CC1	45µM	-	-	-	-	-
CC1CCN(C(=O)c2cc3c(=O)n(C)c4cc(Cl)ccc4c3s2)CC1	-	-	.	.	-	.
Cc1cccc(C)c1NC(=O)/C(C#N)=C/c1ccc(-c2ccc(C(=O)O)cc2)o1	45µM	-	?	.	-	?
CC(C)(C)c1cc(CSC(=S)NC2CCS(=O)(=O)C2)c(Br)c(C(C)(C)C)c1 (stereo not given)	?	-	-	-	-	-
O=C(N/N=C\C=C\c1ccco1)c1cncc(Br)c1	?	-	-	.	-	-53
CCOC(=O)/C=C1\CN(Cc2cc(OC)c(OC)c(OC)c2)S(=O)(=O)c2ccccc21	?	-	-	-	-	-
O=C1CN=C(Nc2ccccc2Cl)N1Cc1ccc2c(c1)OCO2	?	-	-	-	89.1µM	-
O=C1CCc2cc(NS(=O)(=O)c3ccc(F)cc3)cc3c2N1CCC3	?	-	-	-	-	-
CCCNc1nc(NCc2ccccc2OC)c2cnn(C)c2n1	-[12.7 µM]	-	?	.	?	.
Cc1cc(C)nc(Nc2n[nH]c(COc3ccccc3)n2)n1	-	-	-	-	32µM	?
NC(=S)N/N=C\c1ccccc1OCc1ccccc1	-	-	?	-	-	-
Cc1cc(SCC(=O)NCc2ccc(Cl)cc2)nc(=O)[nH]1	-	-	-	.	-	.
CCOC1(OCC)N=C(N)C2(C#N)C(c3cccc(OC)c3OC)C12C#N (stereo not given)	?	-	-	-	?	-
COc1ccccc1N1CCN(c2ncnc3c2cnn3C)CC1	-	-	-	.	-	.
Cc1ccc(C)c(N2CCN(C(=O)C3CCN(c4nc5ccc(C)cc5[nH]4)CC3)CC2)c1	-	-	-	.	?	.
CCOc1ccc(/C=C/C(=O)Nc2sc3c(c2C(=O)OC)C(C(=O)OC)CC3)cc1 (stereo not given)	1.12µM	?	?	.	56.2µM	.
